Experimental data: PubChem BioAssay AID2284347 (EPA ToxCast)
Inconclusive results are not listed. Active and inactive are the calls of the source. The calls were made as follows: active = hit-call score of the fitted dose curve at least 0.9, where 1 is the maximum; inconclusive = response in the unintended direction; inactive = score below 0.9.

Test system: rainbow trout Peroxisome Proliferator-activated Receptor alpha (PPARa), gene 110490141
Assay: ATG_rtPPARa_EcoTox2: Attagene TRANS-FACTORIAL EcoTox-2 HepG2 Assay for rainbow trout Peroxisome Proliferator-activated Receptor alpha (PPARa)
Experimental: ATG_EcoTox2 is a cell-based, multiplexed assay created by modifying the existing Attagene TRANS-FACTORIAL system to include a panel of nuclear receptors from some or all the following species: human (Homo sapiens), african clawed frog (Xenopus laevis), rainbow trout (Oncorhynchus mykiss), japanese medaka (Oryzias latipes), and zebrafish (Danio rerio). The ECOTOX2-FACTORIAL format uses HepG2, a human liver cell line, with measurements taken at 24 hours after chemical dosing in a 24-well plate. ATG_rtPPARa_EcoTox2 is one of 29 assay components calculated in the ATG_EcoTox2 assay. It is designed to make measurements of mRNA induction, a form of inducible reporter, as detected with fluorescence intensity signals by Reverse transcription polymerase chain reaction (RT-PCR) and Capillary electrophoresis technology.The assay endpoint ATG_frPPARa_EcoTox2 was analyzed in the positive analysis fitting direction relative to DMSO as the negative control and baseline of activity. Using a type of inducible reporter, measures of mRNA for gain-of-signal activity can be used to understand the reporter gene at the transcription factor-level as they relate to the gene PPARa. Furthermore, this assay endpoint can be referred to as a primary readout, because this assay has produced multiple assay endpoints where this one serves a reporter gene function. […]

| SMILES | AC50 |
| --- | --- |
| O=C(O)C(F)(F)C(F)(F)C(F)(F)C(F)(F)C(F)(F)C(F)(F)C(F)(F)F | 54.2 µM (active) |
| O=S(=O)(O)C(F)(F)C(F)(F)C(F)(F)C(F)(F)C(F)(F)C(F)(F)F | 30.6 µM (active) |
